# According to PubChem BioAssay AID1159580 (chemical genetic matrix, 2015):
# The campaign covered roughly 5,500 compounds. About 2,000 (36%) were called active. Inconclusive results (about 18%) are left out. This is one part of the list. Unmarked numbers belong to inactive results. Rule as the data show it: active = normalized growth mostly below about 0.91 (no sharp cut-off); inconclusive = no clear call, values can overlap the other calls; inactive = mostly above about 0.92.
# Test: chemical genetic growth profiling, strain panel (AID 1159580);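 also: tested at 20 µM; growth read once vehicle control cultures reached saturation at 30 °C; 1 = growth at the plate median or of vehicle wells; lower values mean less growth of the strain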
# Conditions: S. cerevisiae deletion strains, growth OD
smiles,measurement,setting,value
CC(C)(OC(=O)c1ccccc1)[C@@H]1Cc2cc3ccc(=O)oc3cc2O1,normalized growth,"locus YBR021W, strain FUR4, active compounds read low",0.939
same,normalized growth,"locus YBR229C, strain ROT2, active compounds read low",0.986
same,normalized growth,"locus YCL029C, strain bik1, active compounds read low",1.01
same,normalized growth,"locus YDL035C, strain GPR1, active compounds read low",0.927
same,normalized growth,"locus YDL074C, strain BRE1, active compounds read low",0.95
same,normalized growth,"locus YDL101C, strain DUN1, active compounds read low",0.975
same,normalized growth,"locus YDL185W, strain tfp1, active compounds read low",0.956
same,normalized growth,"locus YDL192W, strain arf1, active compounds read low",0.982
same,normalized growth,"locus YDR101C, strain arx1, active compounds read low",0.975
same,normalized growth,"locus YDR150W, strain NUM1, active compounds read low",0.989
same,normalized growth,"locus YDR162C, strain NBP2, active compounds read low",0.834 (active)
same,normalized growth,"locus YDR318W, strain mcm21, active compounds read low",0.954
same,normalized growth,"locus YDR388W, active compounds read low",0.994
same,normalized growth,"locus YDR502C, strain sam2, active compounds read low",0.956
same,normalized growth,"locus YEL061C, strain CIN8, active compounds read low",0.992
same,normalized growth,"locus YER110C, active compounds read low",0.973
same,normalized growth,"locus YER155C, strain BEM2, active compounds read low",0.999
same,normalized growth,"locus YER167W, strain BCK2, active compounds read low",0.991
same,normalized growth,"locus YGL078C, strain dbp3, active compounds read low",0.957
same,normalized growth,"locus YGL086W, strain mad1, active compounds read low",0.987
same,normalized growth,"locus YGL248W, strain PDE1, active compounds read low",0.94
same,normalized growth,"locus YGR078C, strain PAC10, active compounds read low",0.945
same,normalized growth,"locus YGR135W, strain pre9, active compounds read low",0.951
same,normalized growth,"locus YGR229C, strain SMI1, active compounds read low",0.885
same,normalized growth,"locus YGR252W, strain gcn5, active compounds read low",0.805
same,normalized growth,"locus YHR030C, strain SLT2, active compounds read low",0.989
same,normalized growth,"locus YHR079C, strain IRE1 (second series), active compounds read low",1
same,normalized growth,"locus YHR094C, strain hxt1, active compounds read low",1
same,normalized growth,"locus YHR129C, strain ARP1, active compounds read low",0.989
same,normalized growth,"locus YHR200W, strain rpn10, active compounds read low",0.976
same,normalized growth,"locus YIL066C, strain RNR3, active compounds read low",0.927
same,normalized growth,"locus YIL073C, strain SPO22, active compounds read low",0.945
same,normalized growth,"locus YIL125W, strain kgd1, active compounds read low",1
same,normalized growth,"locus YIR030C, strain dcg1, active compounds read low",0.988
same,normalized growth,"locus YJL095W, strain BCK1, active compounds read low",0.89
same,normalized growth,"locus YJL134W, strain LCB3, active compounds read low",0.989
same,normalized growth,"locus YJL168C, strain set2, active compounds read low",0.983
same,normalized growth,"locus YJL187C, strain SWE1 (second series), active compounds read low",0.958
same,normalized growth,"locus YJR043C, strain POL32, active compounds read low",0.978
same,normalized growth,"locus YJR075W, strain HOC1, active compounds read low",0.976
same,normalized growth,"locus YKL009W, strain mrt4, active compounds read low",0.958
same,normalized growth,"locus YKL068W, active compounds read low",0.992
same,normalized growth,"locus YKL085W, strain MDH1 (second series), active compounds read low",1
same,normalized growth,"locus YKL085W, strain MDH1, active compounds read low",1
same,normalized growth,"locus YKR001C, strain vps1, active compounds read low",0.997
same,normalized growth,"locus YLR039C, strain RIC1, active compounds read low",1.05
same,normalized growth,"locus YLR058C, strain SHM2, active compounds read low",0.975
same,normalized growth,"locus YLR102C, strain apc9, active compounds read low",0.984
same,normalized growth,"locus YLR262C, strain YPT6, active compounds read low",1.02
same,normalized growth,"locus YLR268W, strain sec22, active compounds read low",0.977
same,normalized growth,"locus YLR330W, strain CHS5, active compounds read low",0.976
same,normalized growth,"locus YLR342W, strain FKS1 (second series), active compounds read low",1.01
same,normalized growth,"locus YLR371W, strain rom2, active compounds read low",0.994
same,normalized growth,"locus YLR418C, strain cdc73, active compounds read low",0.828 (active)
same,normalized growth,"locus YML016C, strain PPZ1, active compounds read low",0.982
same,normalized growth,"locus YML032C, strain rad52, active compounds read low",0.97
same,normalized growth,"locus YML124C, strain tub3, active compounds read low",0.974
same,normalized growth,"locus YMR078C, strain ctf18, active compounds read low",0.976
same,normalized growth,"locus YMR223W, strain ubp8, active compounds read low",0.945
same,normalized growth,"locus YMR307W, strain GAS1, active compounds read low",0.895
same,normalized growth,"locus YNL067W, strain RPL9B, active compounds read low",0.96
same,normalized growth,"locus YNL128W, strain TEP1, active compounds read low",0.981
same,normalized growth,"locus YNL233W, strain BNI4, active compounds read low",0.968
same,normalized growth,"locus YNL250W, strain rad50, active compounds read low",0.991
same,normalized growth,"locus YNL271C, strain bni1, active compounds read low",0.938
same,normalized growth,"locus YNL298W, strain CLA4, active compounds read low",0.942
same,normalized growth,"locus YNL307C, strain MCK1, active compounds read low",0.975
same,normalized growth,"locus YNL322C, strain KRE1, active compounds read low",0.984
same,normalized growth,"locus YNR052C, strain pop2, active compounds read low",0.983
same,normalized growth,"locus YOL006C, strain TOP1, active compounds read low",0.761
same,normalized growth,"locus YOL012C, strain htz1",1.01
same,normalized growth,"locus YOL147C, strain pex11, active compounds read low",0.986
same,normalized growth,"locus YOR061W, strain CKA2, active compounds read low",0.976
same,normalized growth,"locus YOR069W, strain VPS5, active compounds read low",0.983
same,normalized growth,"locus YOR136W, strain idh2, active compounds read low",0.987
same,normalized growth,"locus YOR144C, strain elg1, active compounds read low",0.973
same,normalized growth,"locus YOR184W, strain ser1, active compounds read low",0.861 (active)
same,normalized growth,"locus YOR316C, strain cot1, active compounds read low",0.976
same,normalized growth,"locus YPL241C, strain CIN2, active compounds read low",0.982
same,normalized growth,"locus YPR119W, strain clb2, active compounds read low",0.993
same,normalized growth,"locus YPR141C, strain kar3, active compounds read low",0.995
same,normalized growth,"locus YPR163C, strain tif3, active compounds read low",0.973
same,normalized growth,"locus YPR167C, strain met16, active compounds read low",0.98
same,normalized growth,"strain wtn01, active compounds read low",0.986
